Reference: PubChem BioAssay (Tox21)
Where “and” joins values, the source holds several entries; their conditions need not be identical. Equal values may be shown once. Records with an inconclusive call do not appear. Calls of active or inactive are those of the source. Unless noted, calls follow the shape of the dose curve; as a rule, active = well fitted curve in the direction sought with a large enough effect in the repeat runs; inconclusive = weak or mixed curves; inactive = no such curve, though single readings can be large; an effect the other way counts as inactive or inconclusive.

Legend:
[1] = qHTS assay to identify small molecule antagonists of the glucocorticoid receptor (GR) signaling pathway - cell viability counter screen (AID 720693); also: nearly all actives have a fitted effect of over 55% in size; also: potency is read from the fitted curve at half-maximal effect
[2] = qHTS assay for identifying genotoxic compounds that show differential cytotoxicity against isogenic chicken DT40 cell lines with known DNA damage response pathways - Rev3 mutant cell line (AID 743014); also: nearly all actives have a fitted effect of over 55% in size; also: potency is read from the fitted curve at half-maximal effect
[3] = qHTS assay for identifying genotoxic compounds that show differential cytotoxicity against isogenic chicken DT40 cell lines with known DNA damage response pathways - Rad54/Ku70 mutant cell line (AID 743015); also: nearly all actives have a fitted effect of over 60% in size; also: potency is read from the fitted curve at half-maximal effect
[4] = qHTS assay to identify small molecule antagonists of the androgen receptor (AR) signaling pathway - cell viability counter screen (AID 743033; also: nearly all actives have a fitted effect of over 45% in size; also: potency is read from the fitted curve at half-maximal effect)
[5] = qHTS assay to identify small molecule antagonists of the thyroid receptor (TR) signaling pathway - cell viability counter screen (AID 743064); also: nearly all actives have a fitted effect of over 50% in size; also: potency is read from the fitted curve at half-maximal effect
Summary of the method: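 GH3.TRE-Luc rat pituitary cells carrying a TRE-luciferase reporter were treated with compound plus 1 nM T3 (final) for 23.5 h at 37 °C. Viability was then read in the same wells by CellTiter-Fluor fluorescence after a further 30 min.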

[6] = qHTS assay to identify small molecule antagonists of the androgen receptor (AR) signaling pathway using the MDA cell line - cell viability counter screen (AID 743041; also: nearly all actives have a fitted effect of over 45% in size)
Summary of the method: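 Viability counter screen run alongside the AR antagonist reporter: cells seeded 5 h before compound, R1881 added, 16 h incubation at 37C without CO2, fluorescent CellTiter-Fluor signal quantified.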

[7] = biological target: Androgen receptor (Homo sapiens) (UniProt P10275); assay: qHTS assay to identify small molecule agonists of the androgen receptor (AR) signaling pathway using the MDA cell line (AID 743040; also: nearly all actives have a fitted effect of over 20% in size)
Summary of the method: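 Luminescence from ONE-Glo, read after 30 min at room temperature, reflects MMTV-driven luciferase in MDA-kb2 cells (AR- and GR-responsive). Treatment lasted 16 h at 37C, 0% CO2.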

[8] = biological target: Androgen receptor (Homo sapiens) (UniProt P10275); assay: qHTS assay to identify small molecule antagonists of the androgen receptor (AR) signaling pathway using the MDA cell line (AID 743042; also: nearly all actives have a fitted effect of over 55% in size; also: potency is read from the fitted curve at half-maximal effect)
Summary of the method: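 MDA-kb2 cells (human breast carcinoma, stably carrying an MMTV-luciferase reporter responsive to AR and GR) were plated at 3,000 cells/well and preincubated 5 hr at 37C, then given compound plus R1881 agonist for 16 h. ONE-Glo luminescence was read.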

[9] = qHTS assay for identifying genotoxic compounds that show differential cytotoxicity against isogenic chicken DT40 cell lines with known DNA damage response pathways - wild type cell line (AID 743012); also: nearly all actives have a fitted effect of over 60% in size; also: potency is read from the fitted curve at half-maximal effect
Summary of the method: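 Wild-type DT40 cells (300/well) exposed to compounds for 40 hours at 37 C/5% CO2. Viability read by CellTiter-Glo luminescence after 30 min at room temperature.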

[10] = biological target: Androgen receptor (Homo sapiens) (UniProt P10275); assay: qHTS assay to identify small molecule antagonists of the androgen receptor (AR) signaling pathway (AID 743035; active = well fitted inhibition curve with a large enough effect in the signal ratio in the repeat runs, not every such curve was filed as active; the % refers to the signal ratio; also: potency is read from the fitted curve at half-maximal effect)
Summary of the method: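 HEK293 cells stably carrying UAS-beta-lactamase reporter, 2,000/well, given compounds plus R1881 agonist and incubated 16 h at 37C. LiveBLAzer B/G FRET substrate then added for 2 h at room temperature before fluorescence reading.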

Measured: Potency

Chain of Androgen receptor (Homo sapiens) (P10275 whole entry, looked up): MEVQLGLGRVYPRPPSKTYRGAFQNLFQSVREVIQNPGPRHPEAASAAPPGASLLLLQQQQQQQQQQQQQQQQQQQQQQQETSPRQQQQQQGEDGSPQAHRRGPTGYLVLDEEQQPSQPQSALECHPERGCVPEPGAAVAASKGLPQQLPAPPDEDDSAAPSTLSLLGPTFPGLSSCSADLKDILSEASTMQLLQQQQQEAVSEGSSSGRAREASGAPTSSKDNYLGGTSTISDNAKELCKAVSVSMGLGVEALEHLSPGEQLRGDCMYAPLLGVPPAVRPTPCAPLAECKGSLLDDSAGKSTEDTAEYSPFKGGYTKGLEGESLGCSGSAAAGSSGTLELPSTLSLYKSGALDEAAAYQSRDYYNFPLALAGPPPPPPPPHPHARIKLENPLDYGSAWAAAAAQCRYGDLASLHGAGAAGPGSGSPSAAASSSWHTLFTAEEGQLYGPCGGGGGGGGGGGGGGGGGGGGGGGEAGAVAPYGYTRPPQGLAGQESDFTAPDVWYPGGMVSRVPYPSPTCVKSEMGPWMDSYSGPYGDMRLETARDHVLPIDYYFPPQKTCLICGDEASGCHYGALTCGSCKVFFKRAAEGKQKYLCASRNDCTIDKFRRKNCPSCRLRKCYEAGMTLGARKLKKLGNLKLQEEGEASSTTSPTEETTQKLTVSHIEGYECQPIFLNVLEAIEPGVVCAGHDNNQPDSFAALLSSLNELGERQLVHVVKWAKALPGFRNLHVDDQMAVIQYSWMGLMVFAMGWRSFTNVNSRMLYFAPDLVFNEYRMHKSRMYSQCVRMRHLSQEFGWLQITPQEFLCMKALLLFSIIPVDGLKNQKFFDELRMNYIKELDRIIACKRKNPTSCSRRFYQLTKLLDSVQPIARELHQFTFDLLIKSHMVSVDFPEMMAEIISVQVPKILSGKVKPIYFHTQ

Cc1cc(C(F)(C(F)(F)F)C(F)(F)F)ccc1NC(=O)c1cccc(I)c1C(=O)NC(C)(C)CS(C)(=O)=O
active: [2] 43.5 µM | [3] 30.8 µM
inactive: [1] | [4] | [5]

c1ccc(OCC2CO2)cc1 (stereo not drawn)
inactive: [1] | [6] | [5]

O=[N+]([O-])c1c2ccccc2cc2ccccc12
inactive: [1] | [4] | [6]

Cc1ccc(OP(=O)(Oc2ccccc2)Oc2ccccc2)cc1
inactive: [1] | [4] | [7] | [8] | [5]

Nc1ccc(Cc2ccc(N)c(Cl)c2)cc1Cl
active: [1] 53.1 µM | [9] 74.4 µM | [5] 52.7 µM
inactive: [6]

CC(C)CCCCCCCOP(=O)(Oc1ccccc1)Oc1ccccc1
active: [5] 27.4 µM
inactive: [1] | [4]

CNC(C)Cc1ccc2c(c1)OCO2 (stereo not drawn)
inactive: [1] | [9] | [4] | [10] | [7] | [6] | [8] | [5]

O=C(O)COc1nc(Cl)c(Cl)cc1Cl
inactive: [1] | [6]
active: [2] 57.4 µM

c1ccc(Nc2ccc3ccccc3c2)cc1
active: [2] 54.2 µM | [3] 60.8 µM | [5] 60.8 µM
inactive: [1] | [6]

O=S(=O)(c1ccc(Cl)cc1)c1ccc(Cl)cc1
active: [9] 24.6 µM | [2] 44.8 µM | [3] 52.8 µM

CCC(C)(C)C(=O)OC1=C(c2ccc(Cl)cc2Cl)C(=O)OC12CCCCC2
inactive: [1] | [4] | [7] | [6] | [8]

Fc1cccc(Cl)c1CCl
inactive: [1] | [2] | [3] | [4] | [5]

CCCCCCCCCCCCCCCCCCn1cc[n+](C)c1
active: [9] 1.21 µM | [2] 0.963 µM | [3] 2.16 µM | [4] 13.7 µM | [10] 3.87 µM | [8] 7.65 µM | [5] 12.1 µM
inactive: [7]

CC(C)N1C(=O)N(c2ccccc2)CSC1=NC(C)(C)C
active: [9] 21.7 µM | [2] 19.3 µM | [3] 24.3 µM
inactive: [4] | [10] | [7] | [6]

O=C(CBr)c1ccc(O)cc1
active: [2] 68.6 µM
inactive: [1] | [4] | [6] | [5]

COC(=O)N(C(=O)N1CO[C@@]2(C(=O)OC)Cc3cc(Cl)ccc3C2=N1)c1ccc(OC(F)(F)F)cc1
active: [9] 6.63 µM | [2] 14.8 µM | [3] 9.36 µM | [10] 6.69 µM | [8] 23.5 µM
inactive: [4] | [7] | [6] | [5]

C[C@H]1O[C@@H](O[C@H]2[C@@H](O)C[C@H](O[C@H]3[C@@H](O)C[C@H](O[C@H]4CC[C@@]5(C)[C@H](CC[C@@H]6[C@@H]5CC[C@]5(C)[C@@H](C7=CC(=O)OC7)CC[C@]65O)C4)O[C@@H]3C)O[C@@H]2C)C[C@H](O)[C@@H]1O
active: [9] 422 nM and 388 nM | [2] 473 nM and 218 nM | [3] 473 nM and 308 nM | [4] 95.2 nM and 22 nM | [10] 425 nM and 124 nM
inactive: [6] | [8] | [5]

CCCCCCCCCBr
inactive: [1] | [2] | [3] | [4] | [6] | [5]

COP(=S)(OC)Oc1cc(Cl)c(Br)cc1Cl
inactive: [1] | [7] | [6] | [5]
active: [2] 61.1 µM

Nc1ccccc1C(=O)Oc1ccc2ccccc2c1
inactive: [1] | [6] | [8] | [5]

NNC(=O)c1ccccc1
inactive: [1] | [9] | [3] | [5]

BrCBr
inactive: [1] | [4] | [6] | [5]

CC(=O)Nc1ccc2c(c1)Cc1ccccc1-2
active: [3] 62.1 µM
inactive: [1] | [4] | [5]

c1ccc2c(c1)[nH]c1cnccc12
inactive: [1] | [9] | [4] | [6] | [5]

Oc1c(Cl)c(Cl)cc(Cl)c1Cl
inactive: [1] | [7]
active: [9] 66.7 µM

CCCN(CCC)CCc1c[nH]c2ccccc12
inactive: [1] | [4] | [6]
active: [9] 53.8 µM | [5] 53.8 µM

[CH3][Hg][Cl]
active: [1] 19.5 µM | [3] 48.4 µM | [5] 0.861 µM
inactive: [4] | [7] | [6] | [8]

BrC(Br)C(Br)(Br)Br
active: [5] 24.5 µM
inactive: [1] | [9] | [3]

FC(F)(F)c1cccc(C2=CCN(CCc3ccc4ccccc4c3)CC2)c1
inactive: [1] | [4] | [5]

CC(C)(C)C(O)/C(=C\c1ccc(Cl)cc1Cl)n1cncn1 (stereo not drawn)
inactive: [6]
active: [9] 18.6 µM | [2] 18.6 µM | [3] 18.6 µM | [5] 83 µM

N#CNC#N
active: [3] 61.8 µM
inactive: [9] | [2] | [4] | [6]

COc1ccc(N)cc1N
active: [9] 11.7 µM | [2] 3.98 µM and 5.87 µM | [3] 9.99 µM and 7.38 µM | [4] 16 µM and 18.7 µM | [5] 37 µM

Clc1ccc(COC(Cn2ccnc2)c2ccc(Cl)cc2Cl)cc1 (stereo not drawn)
active: [9] 7.5 µM and 20.2 µM and 15.3 µM | [2] 16.8 µM and 12.8 µM and 9.65 µM | [3] 10.6 µM and 16.1 µM and 10.8 µM | [5] 13.3 µM and 27.2 µM

CSCCCN=C=S
active: [9] 48.6 µM | [2] 27.3 µM | [3] 43.3 µM
inactive: [4] | [6] | [5]

ClC(Cl)=C(c1ccc(Cl)cc1)c1ccc(Cl)cc1
inactive: [9] | [2] | [3] | [4]
active: [5] 62.6 µM and 30.6 µM

CC(C)C1CCC(Cc2ccc(Cl)cc2)C1(O)Cn1cncn1 (stereo not drawn)
active: [9] 19.1 µM | [2] 13.5 µM | [3] 8.55 µM | [5] 60.5 µM

N#CSCSC#N
inactive: [7]
active: [9] 5.57 µM and 1.21 µM | [2] 1.98 µM and 1.91 µM | [3] 3.51 µM and 1.52 µM | [8] 55.7 µM and 60.5 µM | [5] 2.79 µM and 4.28 µM
